PubChem BioAssay (NCATS)
Where “and” joins values, the source holds several entries; their conditions need not be identical. Identical values can stand only once. Results filed as inconclusive are left out. Calls of active or inactive are those of the source. The call rests on the fitted dose curve; in most records, active means well fitted cell-killing curve with a large enough effect; inconclusive means small, poorly fitted or top-dose-only effect; inactive means flat fitted curve, though single readings scatter.

Assay: Cellular viability qHTS for adrenocortical cancer (ACC) cell line SW-13 (AID 1963989); further: nearly all actives have a fitted effect of over 65% in size;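 on activity (max response): cells grown in serum-free medium with ITS supplement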
Conditions: SW-13 ACC cells viability, CellTiter-Glo, 48 h; activity (max response): hits give low values
In short: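 IC50 and maximal-response values come from four-parameter logistic fits of titration data. SW-13 cells in serum-free medium received compounds (up to 46 uM final) for 48 h before CellTiter-Glo luminescence.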
On the % scale 0 is the no-effect control and ±100 the full control effect; potency means the concentration at half of the fitted maximal effect.

Compound | activity (max response) | Potency
Cc1noc(C)c1-c1ccc(-c2cc(C(N)=O)c(NC(N)=O)s2)c(O[C@H]2CCNC2)c1 | -22.5% (inactive) | 
O=C(O)C1=CO[C@@H](O[C@@H]2O[C@H](CO)[C@@H](O)[C@H](O)[C@H]2O)[C@@H]2C(CO)=CC[C@H]12 | 7.35% (inactive) | 
CC(=O)Nc1ccc(OCCOCCOc2ccc(NC(C)=O)cc2)cc1 | -7.42% (inactive) | 
CN1CCN(C2CCC(n3cc(-c4ccc(Oc5ccccc5)cc4)c4c(N)ncnc43)CC2)CC1 (stereo not given) |  | 1.58 µM (active)
COc1ccc(Cl)cc1C(=O)NCCc1ccc(S(=O)(=O)NC(=O)NC2CCCCC2)cc1 | -4.38% (inactive) | 
COc1cc(C(=O)O)ccc1NC(=O)[C@@H]1N[C@@H](CC(C)(C)C)[C@](C#N)(c2ccc(Cl)cc2F)[C@H]1c1cccc(Cl)c1F | 1.9% (inactive) | 
COc1ccc2cc(OCC3(C(=O)O)CN(C(=O)c4ccc(F)cc4)C3)ccc2c1 | -4.74% (inactive) | 
CCC(=C/[C@H](C)C/C=C/C(C)=C/[C@@H](C)C(=O)[C@@H](C)[C@H](O)[C@@H](C)C/C(C)=C/C(=O)O)/C=C/[C@@H]1OC(=O)C=C[C@@H]1C |  | 0.0251 µM (active)
COc1cccc2c1C(=O)c1c(O)c3c(c(O)c1C2=O)C[C@@](O)(/C(CO)=N/NC(=O)CCCCCN1C(=O)C=CC1=O)C[C@@H]3O[C@H]1C[C@H](N)[C@H](O)[C@H](C)O1 |  | 3.55 µM (active)
CN(C)/N=N/c1nc[nH]c1C(N)=O | 10.5% (inactive) | 
C[C@@H]1O[C@@H](OC[C@H]2O[C@@H](Oc3c(-c4ccc(O)c(O)c4)oc4cc(O)cc(O)c4c3=O)[C@H](O)[C@@H](O)[C@@H]2O)[C@H](O)[C@H](O)[C@H]1O | 16.6% (inactive) | 
C[C@]12CCC3[C@@H](CC[C@H]4NC(=O)C=C[C@]34C)[C@@H]1CC[C@@H]2C(=O)Nc1cc(C(F)(F)F)ccc1C(F)(F)F (stereo not given in full) | -0.361% (inactive) | 
C#CC(C)(CC)OC(=O)c1ccccc1C(=O)O (stereo not given) | 8.16% (inactive) | 
C=C1C(=O)O[C@H]2C[C@H](C)C(/C=C/C(C)=O)=CC[C@H]12 |  | 15.8 µM (active)
CNC[C@H](O)c1cccc(O)c1 | 10.6% (inactive) and -8.09% (inactive) | 
CC(C)NCC(O)c1cc(O)cc(O)c1 (stereo not given) | 13.2% (inactive) | 
COc1cc(N2CCN(C)CC2)ccc1Nc1ncc2c(n1)N(C)c1ccccc1C(=O)N2C |  | 15.8 µM (active)
O=C1CC2(CCCC2)CC(=O)N1CCNCC1COc2ccccc2O1 (stereo not given) | 6.61% (inactive) | 
COc1ccc(/C=C\c2cc(OC)c(OC)c(OC)c2)cc1O |  | 0.01 µM (active)
CCS(=O)(=O)Nc1ccc(Oc2ccc(F)cc2F)c(-c2cn(C)c(=O)c3[nH]ccc23)c1 |  | 2 µM (active)

Compound | activity (max response) | Potency
CC(COc1ccccc1)NN (stereo not given) | 12.2% (inactive) | 
Nc1ncnc(Nc2ccc(OCc3ccccc3)c(Cl)c2)c1/C=N/OCCN1CCOCC1 |  | 17.8 µM (active)
CO[C@@]12[C@H](COC(N)=O)C3=C(C(=O)C(C)=C(N)C3=O)N1C[C@@H]1N[C@@H]12 | 9.06% (inactive) and -27.8% (inactive) | 
O=C1NC(=O)[C@@H](c2c[nH]c3ccccc23)[C@H]1c1cn2c3c(cccc13)CCC2 |  | 0.398 µM (active)
COCc1c(-c2ccc(NC(=O)Nc3cc(C(F)(F)F)ccc3F)c(F)c2)c2c(N)ncnn2c1CN1CCOCC1 | -5.64% (inactive) | 
O=C(O)Cc1ccccc1Oc1ccc(Cl)cc1Cl | 4.63% (inactive) | 
COc1cc(C(=O)N2CCCCCCC2)cc(OC)c1OC | 6.12% (inactive) | 
CCN1C(=O)CNc2ncc(-c3ccc(-c4ncn[nH]4)nc3C)nc21 |  | 8.91 µM (active)
N=C(N)c1ccc2nc(-c3cc(CC(=O)N[C@@H](CC(=O)O)C(=O)O)cc(-c4cc(S(N)(=O)=O)ccc4O)c3O)[nH]c2c1 | 10.3% (inactive) | 
COc1cccc2c1C(=O)c1c(O)c3c(c(O)c1C2=O)C[C@@](O)(C(=O)CO)C[C@@H]3O[C@H]1C[C@H](N)[C@H](O)[C@H](C)O1 |  | 2.31 µM (active) and 891 nM (active)
CCN(CC)CCOC(=O)C1(c2ccccc2)CCCC1 | 8.5% (inactive) | 
CC[C@]1(O)CC2CN(CCc3c([nH]c4ccccc34)[C@@](C(=O)OC)(c3cc4c(cc3OC)N(C)[C@H]3[C@@](O)(C(=O)OC)[C@H](OC(C)=O)[C@]5(CC)C=CCN6CC[C@]43[C@@H]65)C2)C1 (stereo not given in full) |  | 0.282 µM (active)
CC(C)N(CCC(=O)c1ccc2ccccc2c1)Cc1ccccc1 | -18.6% (inactive) | 
CCC(Cc1c(I)cc(I)c(N)c1I)C(=O)O (stereo not given) | 1.75% (inactive) | 
COc1cc(C=C2CCC/C(=C\c3ccc(O)c(OC)c3)C2=O)ccc1O |  | 4.61 µM (active)
Nc1ncnc2c1ncn2[C@@H]1O[C@H](CO)C[C@H]1O | -9.5% (inactive) | 
N[C@@H]1CN(c2c(F)cc3c(=O)c(C(=O)O)cn([C@@H]4C[C@@H]4F)c3c2Cl)CC12CC2 | -10.4% (inactive) | 
COc1ccc(S(=O)(=O)N(C(C)=O)c2ccccc2/C=C/c2cc[n+]([O-])cc2)cc1 |  | 1.12 µM (active)
COc1ccc(Cc2cnc(N)nc2N)cc1OC | 8.41% (inactive) | 
COc1ccc(S(=O)(=O)Nc2cc(-c3csc(C#N)c3)ccc2C)cc1 |  | 0.0631 µM (active)
